Measured values reported in PubChem BioAssay (Tox21).
Results filed as inconclusive are left out. Entries that show only a call come without a potency. Calls of active or inactive are those of the source. Unless noted, calls come from the whole dose curve.

Test: qHTS assay to identify small molecule agonists of the endoplasmic reticulum stress response signaling pathway (AID 1159516; active = well fitted activation curve with a large enough effect in the signal ratio in the repeat runs, not every such curve was filed as active; the % refers to the signal ratio)
Conditions: ESRE-bla HeLa, ER stress beta-lactamase reporter, 5 h; series mostly up to 61 µM
Procedure, shortened: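 Ratiometric FRET readout (405 nm excitation; 460 and 530 nm emission) of a beta-lactamase gene driven by the ER stress response element, after 2 hr substrate loading. HeLa ESRE-bla cells were seeded overnight and treated with compounds for only 5 hr at 37 C.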

Compound	outcome
c1ccc(N=Nc2ccccc2)cc1	inactive
O=P(O)(O)CCCl	inactive
CCCCCCOC(=O)c1ccccc1C(=O)OCCCCCC	inactive
CCCCCCCCCCCOC(=O)c1ccccc1C(=O)OCCCCCCCCCCC	inactive
Nc1cccnc1	inactive
CCN(CC)N=O	inactive
C=CCc1ccc(OC)cc1	inactive
Oc1ccc(-c2ccccc2)cc1	inactive
COP(=S)(OC)Oc1ccc([N+](=O)[O-])cc1	inactive
CCCCN(CCCC)N=O	inactive
Brc1ccc(Oc2cc(Br)c(Br)cc2Br)c(Br)c1	inactive
N[C@@H](Cc1ccc(N(CCCl)CCCl)cc1)C(=O)O	inactive
CC1(C)C(C=C(Cl)Cl)C1C(=O)OC(C#N)c1cccc(Oc2ccccc2)c1 (stereo unspecified)	inactive
Nc1ccc(Cl)cc1N	inactive
NCc1cccnc1	inactive
Oc1cc(Cl)c(Cl)cc1Cl	inactive
CCOc1cc(C=O)ccc1O	inactive
C#CCOS(=O)OC1CCCCC1Oc1ccc(C(C)(C)C)cc1 (stereo unspecified)	inactive
NNC(N)=S	inactive

Compound	outcome
O=C(O)CC[N+](=O)[O-]	inactive
Cc1ccc(OP(=O)(Oc2ccc(C)cc2)Oc2ccc(C)cc2)cc1	inactive
CCC(C)c1cc([N+](=O)[O-])cc([N+](=O)[O-])c1O (stereo unspecified)	inactive
CC(C)c1ccc(CO)cc1	inactive
c1nc[nH]n1	inactive
Cc1cc(Cl)ccc1OCCCC(=O)O	inactive
CCCCCCCCOC(=O)c1ccccc1C(=O)OCCCCCCCC	inactive
CN(C)c1ccc(C(=O)c2ccc(N(C)C)cc2)cc1	inactive
NNC(=S)NN	inactive
CC(O)CCO (stereo unspecified)	inactive
CCCCNC(=O)n1c(NC(=O)OC)nc2ccccc21	inactive
C=CCN(CC=C)C(=O)C(Cl)Cl	inactive
COc1ccc(C=O)cc1	inactive
Nn1cnnc1	inactive
O=C(CCl)c1ccccc1	inactive
C=CCc1ccc2c(c1)OCO2	inactive
CCC(C)(c1ccc(O)cc1)c1ccc(O)cc1	inactive
Cc1cc(C)cc(C)c1	inactive
N#CCCCl	inactive

Test: qHTS assay to identify small molecule agonists of the endoplasmic reticulum stress response signaling pathway - cell viability counter screen (AID 1159517); note: nearly all actives have a fitted effect of over 50% in size
Conditions: ESRE-bla HeLa viability, CellTiter-Glo luminescence, 5 h; series mostly up to 61 µM
Procedure, shortened: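 In parallel with the ESRE reporter read, cytotoxicity was scored by CellTiter-Glo luminescence (30 min, room temperature) on HeLa ESRE-bla cells dosed for 5 hr.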

Compound	Potency
c1ccc(N=Nc2ccccc2)cc1	inactive
O=P(O)(O)CCCl	inactive
CCCCCCOC(=O)c1ccccc1C(=O)OCCCCCC	inactive
CCCCCCCCCCCOC(=O)c1ccccc1C(=O)OCCCCCCCCCCC	inactive
Nc1cccnc1	inactive
CCN(CC)N=O	inactive
C=CCc1ccc(OC)cc1	inactive
Oc1ccc(-c2ccccc2)cc1	inactive
COP(=S)(OC)Oc1ccc([N+](=O)[O-])cc1	inactive
CCCCN(CCCC)N=O	inactive
Brc1ccc(Oc2cc(Br)c(Br)cc2Br)c(Br)c1	inactive
N[C@@H](Cc1ccc(N(CCCl)CCCl)cc1)C(=O)O	inactive
CC1(C)C(C=C(Cl)Cl)C1C(=O)OC(C#N)c1cccc(Oc2ccccc2)c1 (stereo unspecified)	inactive
Nc1ccc(Cl)cc1N	inactive
NCc1cccnc1	inactive
Oc1cc(Cl)c(Cl)cc1Cl	inactive
CCOc1cc(C=O)ccc1O	inactive
C#CCOS(=O)OC1CCCCC1Oc1ccc(C(C)(C)C)cc1 (stereo unspecified)	inactive
NNC(N)=S	inactive

Compound	Potency
O=C(O)CC[N+](=O)[O-]	inactive
Cc1ccc(OP(=O)(Oc2ccc(C)cc2)Oc2ccc(C)cc2)cc1	inactive
CCC(C)c1cc([N+](=O)[O-])cc([N+](=O)[O-])c1O (stereo unspecified)	inactive
CC(C)c1ccc(CO)cc1	inactive
c1nc[nH]n1	inactive
Cc1cc(Cl)ccc1OCCCC(=O)O	inactive
CCCCCCCCOC(=O)c1ccccc1C(=O)OCCCCCCCC	inactive
CN(C)c1ccc(C(=O)c2ccc(N(C)C)cc2)cc1	inactive
NNC(=S)NN	inactive
CC(O)CCO (stereo unspecified)	inactive
CCCCNC(=O)n1c(NC(=O)OC)nc2ccccc21	inactive
C=CCN(CC=C)C(=O)C(Cl)Cl	inactive
COc1ccc(C=O)cc1	inactive
Nn1cnnc1	inactive
O=C(CCl)c1ccccc1	inactive
C=CCc1ccc2c(c1)OCO2	inactive
CCC(C)(c1ccc(O)cc1)c1ccc(O)cc1	inactive
Cc1cc(C)cc(C)c1	inactive
N#CCCCl	inactive
